Test results reported in publication PMC4336329 (PLoS ONE, 2015).
Hit rate of the full screen: of about 310,000 compounds, about 14,000 (4.5%) showed an effect of 50% or more. The effect is printed as a negative number. The sample holds strong results, similar compounds and a random draw of the others, so the mix is not that of the screen.

target: human ether-à-go-go-related gene (hERG) potassium channel (human, UniProt Q12809); assay: primary screen, population patch clamp on CHO cells stably expressing hERG; higher = less effect of the substance
Sequence (Q12809 whole entry, looked up): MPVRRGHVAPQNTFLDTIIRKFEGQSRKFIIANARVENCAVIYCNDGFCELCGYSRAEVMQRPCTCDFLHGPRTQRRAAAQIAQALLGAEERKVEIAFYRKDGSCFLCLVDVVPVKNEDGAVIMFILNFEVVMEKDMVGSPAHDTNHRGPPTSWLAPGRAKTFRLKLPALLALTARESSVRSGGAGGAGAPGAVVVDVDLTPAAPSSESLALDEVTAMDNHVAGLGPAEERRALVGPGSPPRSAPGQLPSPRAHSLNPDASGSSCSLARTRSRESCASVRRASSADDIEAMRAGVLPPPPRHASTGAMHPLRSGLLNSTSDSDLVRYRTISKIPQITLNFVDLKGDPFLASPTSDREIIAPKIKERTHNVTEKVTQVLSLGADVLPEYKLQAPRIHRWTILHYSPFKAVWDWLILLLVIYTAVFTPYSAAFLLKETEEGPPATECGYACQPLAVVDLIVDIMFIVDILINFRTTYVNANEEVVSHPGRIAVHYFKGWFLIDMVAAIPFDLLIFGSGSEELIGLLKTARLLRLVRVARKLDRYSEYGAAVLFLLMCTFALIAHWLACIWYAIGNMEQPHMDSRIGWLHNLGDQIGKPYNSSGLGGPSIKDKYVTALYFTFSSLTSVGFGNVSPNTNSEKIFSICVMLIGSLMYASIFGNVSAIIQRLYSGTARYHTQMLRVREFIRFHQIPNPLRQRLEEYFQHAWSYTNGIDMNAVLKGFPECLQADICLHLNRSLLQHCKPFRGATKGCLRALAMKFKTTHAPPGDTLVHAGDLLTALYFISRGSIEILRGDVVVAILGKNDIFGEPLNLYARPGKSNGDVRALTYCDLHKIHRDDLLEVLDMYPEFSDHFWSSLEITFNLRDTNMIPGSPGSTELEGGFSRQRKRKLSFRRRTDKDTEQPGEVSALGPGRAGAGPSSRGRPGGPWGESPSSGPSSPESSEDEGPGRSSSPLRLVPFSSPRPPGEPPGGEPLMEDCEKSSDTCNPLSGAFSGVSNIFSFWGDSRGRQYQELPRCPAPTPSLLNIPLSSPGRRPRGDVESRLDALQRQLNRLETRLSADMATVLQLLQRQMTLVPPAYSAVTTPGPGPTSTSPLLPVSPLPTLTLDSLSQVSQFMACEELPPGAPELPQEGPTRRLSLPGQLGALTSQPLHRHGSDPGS
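Note: peak tail current of the secondary pulse compared with the same well before compound.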

| SMILES | hERG current change (%, negative = inhibition) at 10uM [%] |
| --- | --- |
| C=CCNc1nc(NCC)nc(N2CCOCC2)n1 | -0.791 |
| CC1(C)CC(=O)C2=C(C1)N(CCN1CCOCC1)C1=C(C(=O)CC(C)(C)C1)C2c1cccc(F)c1 | -33.5 |
| O=C(COC(=O)c1ccc(S(=O)(=O)N2CCOCC2)cc1)NCc1cccs1 | 2.5 |
| COc1ccc([C@H]2CC(=O)C=C(c3ccc(OC(F)(F)F)cc3)C2)cc1 | 5.59 |
| CC1(C)Cc2sc3c(=O)[nH]c(=S)[nH]c3c2CO1 | 16.6 |
| COc1cc2[nH]c(C(=O)N3CCN(c4ccc(F)cc4)CC3)cc2c(OC)c1OC | 17.9 |
| COc1ccc2c(=O)c3c(=O)n(Cc4ccco4)c(-c4ccco4)nc3oc2c1 | -62.4 |
| Cc1ccc(NC2(C(F)(F)F)N=C(c3ccccc3)NC2=O)nc1 (stereo not drawn) | 18.4 |
| O=[N+]([O-])c1ccc(/C=N/Nc2cc(Cl)nc(-c3ccccc3)n2)cc1 | 2.34 |
| Cc1cc2c(c(=O)n1CCCn1ccnc1)C(c1ccco1)C(C#N)=C(N)O2 (stereo not drawn) | -3.23 |
| Cc1nc2ccccn2c1C(=O)N/N=C/c1ccccc1 | 11.6 |
| CC(O)C(=O)O.Cc1ccc(CN(CC(O)COc2cccc3[nH]cc(C)c23)C(C)(C)C)cc1 (stereo not drawn) | -60.8 |
| O=C(COC(=O)c1cccc(S(=O)(=O)N2CCc3ccccc32)c1)NCc1ccco1 | 21.5 |
| CN1CCc2nc(NC(=O)COc3ccc(C#N)cc3)sc2C1 | -7.85 |
| Cn1cc(CN2CCCC(CO)C2)c(-c2ccc(Oc3ccccc3)cc2)n1 (stereo not drawn) | -26.2 |
| CCN(CC)CCn1c2c(c(SCC(=O)Nc3ccc(C(C)C)cc3)nc1=O)CCC2 | -56.9 |
| O=C(CSCC(=O)N1CCOCC1)Nc1ccccc1 | -0.115 |
| O=C(Cc1ccc(-c2ccccc2)cc1)Nc1ccccc1 | 19.1 |
| CCOC(=O)C1CCN(C(=O)C2CCN(c3nnc(-n4cccc4)s3)CC2)CC1 | -62.5 |
| CCn1c(C)c(C(=O)O)c2cc(OC)ccc21 | 6.41 |
| COc1cc2ccccc2cc1C(=O)N(CCN(C)C)c1nc2c(F)cc(F)cc2s1.Cl | -10.1 |
| C=CCn1c(SCC(N)=O)nc2nc3c(cc2c1=O)COC(C)(C)C3 | 4.77 |
| Cc1cc2cc3c(cc2nc1SCC(=O)N1CCOCC1)OCO3 | 2.58 |
| Cc1ccc(S(=O)(=O)N(CC(=O)NCc2ccncc2)Cc2ccc(F)cc2)cc1 | -79.2 |

| SMILES | hERG current change (%, negative = inhibition) at 10uM [%] |
| --- | --- |
| COc1cc(C(=O)OCC(=O)N2CCOCC2)c([N+](=O)[O-])cc1OC | 14.5 |
| CCCCNc1nc2ccccc2n1CC(=O)Nc1ccc2c(c1)OCCO2 | -10.2 |
| Cc1cc(OCC(=O)N2CCCC2)ccc1Cl | -0.71 |
| CN(C)CCCN(Cc1ccccc1)C(=S)Nc1ccc(OC(F)F)cc1 | -70.3 |
| Cc1ccc(N(CC(O)CN2C(=O)NC(C)(C)C2=O)S(=O)(=O)c2ccc([N+](=O)[O-])cc2)cc1 (stereo not drawn) | -32.7 |
| COc1cc2c(cc1OC)C(c1cccs1)N(C(=O)c1ccc(S(=O)(=O)N(C)C)cc1)CC2 (stereo not drawn) | -72.6 |
| COc1cc(C2c3c(oc4c(C)cc(C)cc4c3=O)C(=O)N2Cc2cccnc2)ccc1O (stereo not drawn) | 5.03 |
| CN(C)S(=O)(=O)c1ccc(C(=O)NCC(=O)N/N=C/c2ccccc2Cl)cc1 | 5.43 |
| CS(=O)(=O)N1CCN(c2ccc(NC(=O)COc3ccccc3)cc2)CC1 | 0.0465 |
| O=C(Cn1nnc(-c2ccccc2F)n1)OCC(=O)c1ccccc1 | 10.9 |
| Cc1ccn2c(C(=O)N/N=C\c3cccs3)c(C)nc2c1 | -7.56 |
| O=C(C1CCC(C(=O)N2CCCCC2)CC1)N1CCCCC1 (stereo not drawn) | 6.09 |
| Cc1cccc(-c2nc(CN3CCCC(C(=O)NC4CCCCC4)C3)c(C)o2)c1 (stereo not drawn) | -60.4 |
| FC(F)(F)c1cc(-c2ccco2)nc(N2CCN(c3ccccc3)CC2)n1 | 1.67 |
| COc1ccccc1CCC(=O)OCC(=O)c1c(N)n(CC(C)C)c(=O)n(C)c1=O | -70.3 |
| CCNc1c(NCC)c(=O)c1=O | 15.2 |
| CCOC(=O)[C@H]1[C@H]2COc3ccc(C)cc3[C@@H]2N2C(=O)CN(CC3CCCO3)C(=O)[C@@]12C (stereo partly drawn) | 7.72 |
| CCOc1ccc(N(CC(=O)NCc2ccc(C)cc2)S(=O)(=O)c2c(C)[nH]c(=O)[nH]c2=O)cc1 | 6.73 |
| O=C(C1CCCCC1)N1CCC(CO)(Cc2ccccc2Cl)CC1 | -15.3 |
| CCN(CCCNC(=O)CC(C(=O)N1CCc2ccccc21)n1ccnc1)c1cccc(C)c1 (stereo not drawn) | -65 |
| CCN(CC)S(=O)(=O)c1ccc(NC(=O)COC(=O)c2ccc(NC(=O)CC#N)cc2)cc1 | 20.5 |
| CC(CNC(=O)c1ccc(OC2CCN(Cc3ccccn3)CC2)cc1)Oc1cccnc1 (stereo not drawn) | -21.9 |
| O=C(CSc1nncn1-c1cccnc1)N(c1ccccc1)c1ccccc1 | 4.28 |
| COc1ccc(C(=O)NN(C)c2nc(-c3ccccc3)nnc2C(F)(F)F)cc1 | 7 |

| SMILES | hERG current change (%, negative = inhibition) at 10uM [%] |
| --- | --- |
| CCOC(=O)N1CCC(N2Cc3cccc(C(=O)Nc4ccc(F)cc4)c3C2=O)CC1 | -55.3 |
| CC(C)OC(=O)CN1CCN(c2ccc(Cl)cc2)CC1 | 1.73 |
| Cc1ccc(CN2CCN(Cc3ccccn3)CC2CCO)cc1 (stereo not drawn) | -47.9 |
| COCCN1CCCC(CNCc2cn(C)nc2-c2ccc(Oc3ccccc3)cc2)C1 (stereo not drawn) | -33.2 |
| CCOc1ccc(S(=O)(=O)N2CCOCC2)cc1NC(=O)CN1C(=O)NC(CC)(c2ccccc2)C1=O (stereo not drawn) | -73.5 |
| Cc1ccc(Oc2nnc(-c3ccccc3)c3ccccc23)cc1 | -2.98 |
| S=C(NCCCN1CCOCC1)Nc1ccc(-c2nc3ccccc3[nH]2)cc1 | -11.7 |
| O=C(c1ccco1)N1CCN(C2CC(=O)N(c3ccc(F)c(Cl)c3)C2=O)CC1 (stereo not drawn) | -14.2 |
| CC(C)Cn1c(N)c(C(=O)COC(=O)Cc2cccs2)c(=O)n(C)c1=O | -51.7 |
| O=C(CCSc1nc(-c2ccco2)cc(C(F)(F)F)n1)NCc1ccccn1 | -22.5 |
| COc1ccc(OC)c(-c2csc(NC(=O)CN3C(=O)C4CCCCC4C3=O)n2)c1 (stereo not drawn) | -0.554 |
| CCc1cc2c(=O)n(Cc3ccco3)c(SCC(=O)N3CCCc4ccccc43)nc2s1 | -23.4 |
| CCCCC1C(=O)N(c2ccccc2)N(c2ccc(O)cc2)C1=O (stereo not drawn) | -9 |
| CCn1c(COc2ccc(=O)n(-c3ccccc3)n2)nnc1SCc1ccccc1 | -48.2 |
| COc1ccc(-c2c(C)oc3c(CN4CCCCC4C)c(O)ccc3c2=O)cc1 (stereo not drawn) | -16.6 |
| O=C(NCc1ccco1)C(=O)NCC(c1ccco1)N1CCOCC1 (stereo not drawn) | 13 |
| O=C(C1=C[C@@H](c2coc3ccccc3c2=O)C[C@@H](OCc2ccc(CO)cc2)O1)N1CCCCCCC1 | -66.5 |
| CC(Oc1ccc(Br)cc1)C(=O)NC1CCCCCC1 (stereo not drawn) | -12.4 |
| CCOc1cc(N2CCOCC2)c(OCC)cc1NC(=O)COC(=O)c1cc(C)cc(C)c1 | -3.29 |
| Cc1ccccc1-c1nc(CN2CCC(C(=O)NCc3cccnc3)CC2)c(C)o1 | -32.8 |
| Cc1noc(C)c1S(=O)(=O)N1CCCC(C(=O)Nc2ccc(Cl)cn2)C1 (stereo not drawn) | -26 |
| Fc1ccccc1N1CCN(CC2CCCCC2)CC1 | -1.99 |
| COc1ccccc1CN1CCC(n2nccc2NC(=O)CCc2ccccc2)CC1 | -23.9 |
| CCN1CCN(CCCNC(=O)c2ccc3c(Cl)c4c(nc3c2)CCCC4)CC1 | -46.8 |

| SMILES | hERG current change (%, negative = inhibition) at 10uM [%] |
| --- | --- |
| C[C@@H]1CC[C@@]23COC(=O)C2=CCC[C@@H]3[C@@]1(C)CC/C(=C/CO)CO | -6.27 |
| COc1ccccc1CC(=O)N1CCCc2ccccc21 | 0.493 |
| Cc1c(C(=O)N2CCN(C(=O)c3ccccc3)CC2)oc2ccc(F)cc12 | -44.8 |
| CS(=O)c1ccccc1COC(=O)Nc1ccccc1 (stereo not drawn) | 9.76 |
| CSc1ccc(/C=C(\C#N)C(=O)NC2CCCCC2C)cc1 (stereo not drawn) | -21.7 |
| O=C(Nc1ccc(Cl)cc1C(F)(F)F)c1ccccc1 | 8.81 |
| CC(=O)N1CCC(N2CCN(c3ccccc3F)CC2)CC1 | 0.444 |
| Cc1cc(C(=O)COC(=O)CN(C)S(=O)(=O)c2ccc(Cl)cc2)c(C)n1CC1CCCO1 (stereo not drawn) | -55.2 |
| CC1(C)CC(NC(=O)Nc2ccc([N+](=O)[O-])cc2)CC(C)(C)N1 | 9.76 |
| COc1ccc(NC(=O)CN(C)C(=O)c2cc(S(=O)(=O)N3CCCCCC3)ccc2OC)cc1 | -24 |
| COC(=O)CN1C(=S)N(c2ccc(OC)cc2)C(=O)/C1=C/c1cccs1 | 34 |
| COCCn1c(=O)c2c(nc3n2CC(C)CN3Cc2ccccc2)n(C)c1=O (stereo not drawn) | -47.6 |
| CCn1c(SCC(=O)c2c[nH]c3ccccc23)nc2cc(S(=O)(=O)N3CCOCC3)ccc21 | 9.49 |
| COc1ccc(C(C)=O)cc1CN1CC=C(c2ccccc2)CC1 | -17 |
| CCOC(=O)C1(CCCc2ccccc2)CCN(C2CCCC2)CC1 | -69.7 |
| COc1cccc(NC(=O)CSc2nc3ccccc3c(=O)n2CCCC(=O)NCCCN2CCOCC2)c1 | -59.8 |
| CC1CN(Cc2ccccc2)c2nc3c(c(=O)n(C)c(=O)n3C)n2C1 (stereo not drawn) | -36.1 |
| CCN(CC)CCCOC(=O)C(OC)(c1ccccc1)c1ccccc1.Cl | -27.9 |
| COC(=O)c1ccc(N2CCN(C)CC2)c(NC(=O)COc2ccc(C)cc2)c1 | -20 |
| O=C(O)c1cc(-c2ccc(Cl)cc2)n(-c2cccc(Cl)c2)n1 | 23.4 |
| COc1ccc(N(CC(=O)NCc2ccc3c(c2)OCO3)S(C)(=O)=O)cc1OC | 1.12 |
